± gives the standard deviation.
Assays:
[1] = tested on: MILI (PIWIL2) piRISC loaded with L1MC piRNA (26 nt); experiment: pre-steady-state target cleavage rate (min^-1); guide: L1MC piRNA 5'p-UAACUAAAUACUAUGCAAGCUGUAGG; higher = faster piRNA-guided slicing of the target
Summary of the method: (§1)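 Active affinity-purified piRISC (1 nM) loaded with one synthetic guide was mixed with a transcribed, DNA-blocked target RNA library (0.1 nM), with or without 500 nM GTSF1 partner protein, in HEPES–potassium acetate buffer at 33 °C for 0–8 or 0–960 min. Uncleaved targets were sequenced, normalised to depth and to weakly complementary targets, and pooled across three trials, with k3 capped at 0.0001 min^-1. The pre-steady-state cleavage rate was determined with a burst-and-steady-state fit.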

[2] = tested on: EfPiwi piRISC loaded with L1MC piRNA (26 nt); experiment: pre-steady-state target cleavage rate (min^-1); auxiliary factor: 500 nM Ephydatia muelleri Gtsf1; guide: L1MC piRNA 5'p-UAACUAAAUACUAUGCAAGCUGUAGG; MIWI and MILI are mouse PIWI proteins and EfPiwi is from a freshwater sponge; tags in brackets are library labels; higher = faster piRNA-guided slicing of the target
Summary of the method: as §1

[3] = auxiliary factor: 500 nM mouse GTSF1
[4] = auxiliary factor: none (no GTSF1)

Sequence | pre-steady-state target cleavage rate [1, 3] | pre-steady-state target cleavage rate [1, 4] | pre-steady-state target cleavage rate [2]
UCCUGGAACAUCUUGCAUAGUAUUUAGUUA | 0.244 ± 0.013 | 0.0108 ± 0.0028 | 0.0653 ± 0.016
UCCUGCUACAGCUACCAUAGUAUUUAGUUA | 0.233 ± 0.032 | 0.0038 ± 0.0024 | 0.00308 ± 0.0021
UCCUCCUACUGCUUGCAUAGUAUUUUGUUA | 0.0977 ± 0.016 | 0.00448 ± 0.0018 | 0.0111 ± 0.0044
UCCUGGAUCUGCUUGCAUAGUUUUUAGUUA | 0.0213 ± 0.0057 | 0.00511 ± 0.002 | 0.00787 ± 0.0041
UCCUGGAUCAAGCUUGCAUAGUAUUUAGUUA | 0.237 ± 0.018 | 0.0103 ± 0.0028 | 0.0542 ± 0.012
UCCUGGAUCGAGCUUGCAUAGUAUUUAGUUA | 0.201 ± 0.016 | 0.0122 ± 0.0026 | 0.0315 ± 0.0069
UCCUCCUACAGCAUGCAUAGUAUUAAGUUA | 0.2 ± 0.023 | 0.00348 ± 0.0026 | 0.00654 ± 0.0033
UCCUGGAUCAGCGUGCAUAGUAUUUAGUUA | 0.225 ± 0.015 | 0.00697 ± 0.0035 | 0.0619 ± 0.012
UCCUGGAACAGCUUGCAUACUAUUUAGUUA | 0.0842 ± 0.014 | 0.00298 ± 0.0025 | 0.00571 ± 0.0014
UCCUCCUACACCUUGCAUAGUAUUUAGUUA | 0.237 ± 0.025 | 0.0085 ± 0.0022 | 0.0762 ± 0.025
UCCUGGAUGUCCUAUGCAUAGUAUUUAGUUA | 0.0987 ± 0.02 | 0.00575 ± 0.0022 | 0.00508 ± 0.0022
UCCUGGAUGAGCUUGCAUAGUAUUUAGUUUA | 0.184 ± 0.02 | 0.0105 ± 0.0031 | 0.0215 ± 0.0067
UCCUCUUACAGCUUGCAUAGUAUUUAGUUA | 0.35 ± 0.015 | 0.00963 ± 0.0032 | 0.243 ± 0.061
UCCUCCUACAGCUUGCAUAGUUUUUAGUUA | 0.0632 ± 0.011 | 0.00455 ± 0.0023 | 0.00894 ± 0.003
UCCUCGUACAGCUUGCAUUGUAUUUAGUUA | 0.223 ± 0.011 | 0.00719 ± 0.0021 | 0.0163 ± 0.004
UCCUGCUACAGCUUGCAUAGUAUCUAGUUA | 0.265 ± 0.033 | 0.00553 ± 0.0025 | 0.00723 ± 0.0019
UCCUGGAUCACGUUGCAUAGUAUUUAGAAA | 0.128 ± 0.022 | 0.00275 ± 0.0027 | 0.00652 ± 0.0044
